From PubChem BioAssay
This is a sample that favours compounds with a hit; in the whole collection about 12% have one here.
BAZ2B inh = qHTS Assay for Inhibitors of BAZ2B; AID 504333, 2011; AlphaScreen BAZ2B-H3K14Ac peptide displacement; Potency, µM (top dose mostly 114 µM), actives largely listed as inhibitors; actives 4.4% (n = 360,000); also: nearly all actives have a fitted effect of over 60% in size
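Compounds, titrated to a top concentration of 110 uM, were incubated 30 min at room temperature with preformed BAZ2B/acetyl-K14 H3 peptide complex (50 nM each). Proximity signal was measured by AlphaScreen after 20 min with beads.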
Sfp inh = qHTS Assay for Inhibitors of Bacillus subtilis Sfp phosphopantetheinyl transferase (PPTase) | 4'-phosphopantetheinyl transferase ffp (Bacillus subtilis), Q9F4F7 | Biochemical Sfp PPTase activity, qHTS | Potency, µM, actives largely listed as inhibitors | actives 3.5% (n = 310,000) | AID 1490, 2009;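 also: the enzyme is Sfp with the accession as filed and its product quenches rhodamine fluorescence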
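Step 1, compound plus 15 nM Sfp-PPTase, 15 min, room temperature. Step 2, add rhodamine-CoA (5 uM) and BHQ-2-YbbR (12.5 uM). Step 3, read 525/598 nm fluorescence at 0 and 30 min.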
JMJD2A Tudor inh = qHTS Assay for Inhibitors of JMJD2A-Tudor Domain | AID 504339, 2011 | AlphaScreen JMJD2A-Tudor / H3K4me3 peptide binding | Lysine-specific demethylase 4A (Homo sapiens), O75164 | Potency, µM (top dose mostly 114 µM), usual class: inhibitors | actives 4.4% (n = 390,000); also: nearly all actives have a fitted effect of over 50% in size
G9a inh = qHTS Assay for Inhibitors of Histone Lysine Methyltransferase G9a | AID 504332, 2011 | Potency, µM (top dose mostly 102 µM), most hits filed as inhibitors | actives 8.8% (n = 350,000) | G9a H3K9 monomethylation, AlphaScreen, 2 h | Histone-lysine N-methyltransferase EHMT2 (Homo sapiens), Q96KQ7; also: nearly all actives have a fitted effect of over 75% in size
Target sequence (Q96KQ7 913-1193 limits assumed): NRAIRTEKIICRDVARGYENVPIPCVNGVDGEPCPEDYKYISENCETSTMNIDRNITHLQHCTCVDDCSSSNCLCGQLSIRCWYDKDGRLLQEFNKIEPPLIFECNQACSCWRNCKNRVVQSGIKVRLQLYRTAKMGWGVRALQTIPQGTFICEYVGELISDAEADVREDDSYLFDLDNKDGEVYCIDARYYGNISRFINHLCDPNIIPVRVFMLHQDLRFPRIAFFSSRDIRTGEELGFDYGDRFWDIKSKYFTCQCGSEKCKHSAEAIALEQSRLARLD
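Using a bead-based AlphaScreen, monomethylated H3K9 product from 2 h room-temperature reactions (G9a 20 nM, peptide 500 nM, SAM 20 uM) was detected with 0.5 ug/mL rabbit anti-H3K9me1 antibody.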
HP1b binding inh = HTS for Inhibitors of HP1-beta Chromodomain Interactions with Methylated Histone Tails; AlphaScreen HP1-beta / biotin-H3K9me3 peptide binding; actives 0.56% (n = 390,000); Potency, µM (titrated, usually from 114 µM), hits mostly inhibitors; Chromobox protein homolog 1 (Homo sapiens), P83916; also: nearly all actives have a fitted effect of over 70% in size
Target sequence (P83916 whole entry, looked up): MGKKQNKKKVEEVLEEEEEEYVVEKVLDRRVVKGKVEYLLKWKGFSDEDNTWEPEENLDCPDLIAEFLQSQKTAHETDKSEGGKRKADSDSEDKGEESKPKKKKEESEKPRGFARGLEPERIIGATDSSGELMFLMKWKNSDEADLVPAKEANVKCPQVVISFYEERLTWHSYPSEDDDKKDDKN
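AlphaScreen: HP1-beta (50 nM) preformed 30 min with biotin-H3(1-18)K9me3 peptide (50 nM) in PBS pH 7.4, 0.01% Tween-20. Compound added for 30 min at RT, then streptavidin donor/nickel chelate acceptor beads (10 ug/mL) for 30 min.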
L3MBTL1 inh = qHTS Assay for the Inhibitors of L3MBTL1; Lethal(3)malignant brain tumor-like protein 1 (Homo sapiens), Q9Y468; AlphaScreen L3MBTL1–H3K9me1 peptide binding; Potency, µM (highest dose often 57.1 µM), hits mostly inhibitors; actives 0.66% (n = 230,000); AID 485360, 2010; also: nearly all actives have a fitted effect of over 60% in size
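First, the protein-peptide complex forms for 30 min at room temperature (L3MBTL1 50 nM, biotinylated H3K9me1 peptide 75 nM). Next, compounds are pin-transferred and incubated 30 min. Finally, AlphaScreen beads are added and read after 30 min.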
A number is an active result; – = inactive; ? = inconclusive; · = no result given; ! = not active in a repeat; [ ] = another dose, or the depositor's remark. Calls follow the shape of the dose curve; as a rule, active = well fitted curve in the direction sought with a large enough effect; inconclusive = small, poorly fitted or top-dose-only effect, or another doubt; inactive = no such curve, though single readings can be large; an effect the other way counts as inactive or inconclusive.

SMILES	BAZ2B inh	Sfp inh	JMJD2A Tudor inh	G9a inh	HP1b binding inh	L3MBTL1 inh
CC(CN1CCC(O)CC1)c1ccccc1 (stereo not given)	?	–	2.8µM	·	?	–
COc1cc(/C=N/N=C/c2cc(OC)c(O)c(OC)c2)cc(OC)c1O	–	–	–	–	–	–
Cc1nc2cc(NC(=O)Nc3ccc(N4CCOCC4)cc3)ccc2n1C	–	–	–	8.9µM	–	–[11.4 µM]
COc1ccc(CNc2ccc(N3CCOCC3)cc2)cc1	–	–	?	·	–	–
O=C(Cn1ccc2ccccc2c1=O)NCC(=O)N1CCN(c2ccccc2F)CC1	–	–	–	–	–	·
CC1CC(C)CN(C(=O)c2nn(C)c3c2CSc2ccccc2-3)C1 (stereo not given)	–	–	–	·	–	–
O=C(c1ccc(F)cc1)C1CCN(CCn2c(=O)[nH]c3ccccc3c2=O)CC1	?	–	–	0.794µM!	–	–
CC1CCc2nc3ccc(S(=O)(=O)N4CCC(C(=O)N5CCCCC5)CC4)cc3c(C(=O)O)c2C1 (stereo not given)	–	–	–	45µM	–	·
O=[N+]([O-])c1cc(S(=O)(=O)C(F)(F)F)ccc1N1CCN(c2ccccc2)CC1	8.9µM	–	?	20µM	?	?
CC(=O)c1ccc(OC(=O)c2nc(-c3ccccc3)oc2C)cc1	?	–	–	56.2µM	–	·
Cc1occc(=O)c1OC(=O)Nc1ccccc1	?	–	20µM	?	–	·
O=S(=O)(O)c1c(NS(=O)(=O)c2ccccc2)ccc2ccccc12	·	·	89µM	·	–	·
COc1cccc(CC(=O)Nc2c(C(=O)N3CCN(c4ccccc4F)CC3)oc3ccccc23)c1	–	·	–	?	–	·
NC(=O)c1nn(CC(=O)Nc2cccc(S(=O)(=O)N3CCCC3)c2)c(=O)c2ccccc12	–	·	–	–[12.7 µM]	–	–
Cc1nc(C)c(-c2csc(Nc3cccnc3)n2)s1	?	–	?	–[12.7 µM]	–	–
O=C(c1ccc2ccccc2n1)N1CCN(c2ccccc2O)CC1	–	–	–	45µM	–	–
COc1ccc(N2CCN(C(=O)c3oc4ccccc4c3NC(=O)Cc3ccc(OC)c(OC)c3)CC2)cc1	?	–	?	28.2µM	–	·
Cc1c(NC=C(C#N)C#N)c(=O)n(-c2ccccc2)n1C	–	–	–	–[0.501 µM]	–	–
Clc1cccc(-c2nnc3sc(-c4ccc5c(c4)OCO5)nn23)c1	–	31.6µM	·	10µM	·	–
COc1ccc(N2CCN(C(c3ccco3)c3sc4nc(C)nn4c3O)CC2)cc1 (stereo not given)	?	–	–	45µM	–	–
COc1ccc(NS(=O)(=O)c2ccc(NC(=O)c3ccc(Br)cc3)cc2)nn1	–	–	–	–	–	–
Cc1ccc2c(c1)C(=O)C1(O)CCN(c3ccccc3)C1=N2 (stereo not given)	·	–	·	–	·	·
O=C1CCCc2[nH]c(=O)c(-c3nc(-c4cccc([N+](=O)[O-])c4)cs3)cc21	–	·	–	–	–	·
NS(=O)(=O)c1ccc(CCNC(=O)CSc2nc3ccsc3c(=O)n2CCCCC(=O)O)cc1	–	–	–	–	–	·
COc1ccc(NC(=S)NNC(=O)c2ccco2)c(OC)c1	·	·	–	·	–	·
COc1ccc(N2C(=O)c3cccc4c(N(C)CCO)ccc(c34)C2=O)cc1	–	–	–	–	–	–
O=C(C[n+]1cc(-c2ccc(Cl)c(Cl)c2)n2c1CCC2)N1c2ccccc2Sc2ccccc21	–	45µM	–	?	–	–
Cn1cnnc1SCC(=O)c1ccc(OC(F)F)cc1	–	–	31.6µM	?	–	·
